Hit rate of the full screen: of about 2,400 compounds, fewer than 10 were called active. The rule behind the calls is not given here. The list is a sample of the results.
Biological target: Rac GTPase-activating protein 1 (Homo sapiens) (UniProt Q9H0H5)
Test: MgcRacGAP inhibitors via phosphate release, confirmation, orthogonal assay, biochemical, inorganic phosphate detection, Rac1 (AID 652142)
Details: MgcRacGAP/Rac1F28L GTP hydrolysis, Biomol green phosphate; stronger effect = higher value; concentration not given here

Chain of Rac GTPase-activating protein 1 (Homo sapiens) (Q9H0H5 whole entry, looked up): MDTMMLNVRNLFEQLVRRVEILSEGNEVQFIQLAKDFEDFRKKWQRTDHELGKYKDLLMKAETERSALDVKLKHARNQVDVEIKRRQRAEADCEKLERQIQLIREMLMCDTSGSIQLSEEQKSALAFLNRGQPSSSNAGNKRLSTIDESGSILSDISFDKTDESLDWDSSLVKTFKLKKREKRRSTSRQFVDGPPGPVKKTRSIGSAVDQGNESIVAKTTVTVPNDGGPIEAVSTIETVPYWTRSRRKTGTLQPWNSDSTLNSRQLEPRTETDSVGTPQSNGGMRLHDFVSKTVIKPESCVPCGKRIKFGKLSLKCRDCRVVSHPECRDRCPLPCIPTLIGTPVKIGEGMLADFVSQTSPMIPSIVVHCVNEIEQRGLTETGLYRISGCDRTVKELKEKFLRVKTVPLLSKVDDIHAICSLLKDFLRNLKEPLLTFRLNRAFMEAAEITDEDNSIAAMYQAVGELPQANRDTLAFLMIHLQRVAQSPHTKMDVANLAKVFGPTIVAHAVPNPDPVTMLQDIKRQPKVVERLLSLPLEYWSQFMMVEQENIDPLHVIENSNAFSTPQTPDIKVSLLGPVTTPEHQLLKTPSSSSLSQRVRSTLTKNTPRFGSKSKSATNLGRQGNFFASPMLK

inhibition, inactive:
Cc1nn2cc(-c3ccc(N)cc3)nc2s1 22.3%
Oc1ccc(/C=N/Nc2ccnc3cc(Cl)ccc23)cc1O 4.55%
Oc1ccc(/C=N\Nc2cc(N3CCOCC3)nc(N3CCOCC3)n2)c(O)c1 21.8%
Nc1ccc(N2CCCC2)c(S(=O)(=O)Nc2cccc(C(F)(F)F)c2)c1 29.9%
Cc1ccc(-c2cc(C(=O)N3CCN(c4ccc(O)cc4)CC3)c3ccccc3n2)cc1 23.8%
O=C(/C=C/Nc1ccc(Nc2ccccc2)cc1)c1cccs1 19.5%
C/C(=N\NC(=O)c1cccc(N/N=C(\C)c2cc(O)ccc2O)c1)c1cc(O)ccc1O 28.1%
Cc1ccc(CN2CCN(Cc3ccccc3C(F)(F)F)CC2)cc1 17.2%
CCOC(=O)C1=C(COC(=O)/C=C/c2ccc(O)c(OC)c2)NC(=O)NC1C (stereo not given) 11.2%
COc1cc(/C=C/C(=O)OCC(=O)N2CC3(C)CC2CC(C)(C)C3)ccc1O (stereo not given) 33.5%
COc1ccc(S(=O)(=O)/N=C2\C=C(Nc3ccc(O)cc3)C(=O)c3ccccc32)cc1 13.5%
CCn1c(=S)[nH]c2sc3c(c2c1=O)CCCC3 10.8%
CCc1ccc(O)c(N=Cc2cccc(C)c2O)c1 23.4%
N=C(N)c1ccc(N=Nc2c(O)ccc3c2[nH]c2ccccc23)cc1 62.4%
CCc1ccc(O)c(N=Cc2ccccc2O)c1 33.5%
CN(C)c1ccc(C=c2c3cc(O)ccc3n3c2cc(-c2ccccc2)[n+]3C)cc1 83.7%
Oc1ccc(/C=N/Nc2cc(N3CCOCC3)nc(N3CCOCC3)n2)cc1 25.9%
Oc1ccc(/C=N/Nc2ccc(C(F)(F)F)cn2)c(O)c1 19.4%
O=S(=O)(O)c1cc(O)c(N=Nc2ccc(O)cc2O)c2ccccc12 24.4%
Oc1ccc(-c2[nH]ncc2-c2ccc(Cl)cc2)c(O)c1 26.7%
CN(C)c1ccc2c(c1)C(=NO)c1ccccc1-2 19.4%
O=C(NCc1ccco1)c1sc(=S)n2c1[nH]c(=O)c1ccccc12 31.8%
CCN(CC)c1ccc(Nc2nc(Cl)ncc2Br)cc1 33.2%
CCOc1cc(/C=N/NC(=O)CN2CCCCC2)ccc1O 30.3%
CN(c1ccc(O)cc1)c1nc(-c2ccccc2)cs1 23.3%
COc1cc(/C=N/Nc2nc3ccccc3[nH]2)ccc1O 12.2%
CCN(c1ccccc1)S(=O)(=O)c1ccc(N2CCN(c3ccc(O)cc3)CC2)nc1 27.7%
CCOc1cc(/C=N/NC(=O)CCCC(=O)NC2CCCCC2)ccc1O 20.5%
Cc1cc(-c2ccccc2)nc(N/N=C/c2ccc(O)cc2O)n1 20.5%
Cc1c(C(=O)N/N=C/c2ccc(O)c(Br)c2)sc(N)c1C#N 31.3%
Nc1ccc2nc(C3CCCCC3)[nH]c2c1 28.4%
COc1cc(/C=N/NC(=S)NC2CC3CCC2C3)ccc1O (stereo not given) -0.0456%
COc1cc2c(cc1NC(=O)C(Cl)Cl)-c1ccc(NC(=O)C(Cl)Cl)cc1C2 13.1%
CSc1nc(/C=C2\C=Nc3ccccc32)c(O)n1C 7.92%
Cn1c(-c2ccc(Cl)cc2)cnc1NCc1cc2c(cc1[N+](=O)[O-])OCO2 22.1%
C=CCn1c(SCC(=O)c2ccc(O)c(O)c2)nnc1-c1cccc(Cl)c1 29.9%
CN(Cc1ccccc1)Cc1c(O)ccc2ccccc12 23.9%
COc1cc(/C=N/NC(=O)CN(Cc2ccccc2)S(=O)(=O)c2ccc3c(c2)OCCO3)ccc1O -2.68%
COc1cccc(CNc2ccc3[nH]c(=O)[nH]c3c2)c1OCc1ccccc1Cl -0.282%
Cc1ccccc1C(OCC(O)CN1CCN(CCO)CC1)c1ccccc1 (stereo not given) 29.2%
CCN1CCN(CCOc2ccc(Br)cc2C)CC1 23.2%
COc1cc(/C=N/NC(=O)NC23CC4CC(CC(C4)C2)C3)ccc1O 35.9%
O=c1c2ccccc2sn1-c1ccc(Cl)cc1 75%
CC[n+]1ccc(/C=C/c2ccc(N(C)C)cc2)c2ccccc21 31.5%
COc1cc(/C=N/NC(=O)c2nnn(-c3nonc3N)c2C(C)C)ccc1O 15.1%
CN1CCN(/N=C/c2nc(-c3ccccc3)n3ccccc23)CC1 30.1%
CC(=O)N1CCN(c2ccc(Nc3ncnc4c3oc3ccccc34)cc2)CC1 8.13%
CCOc1cc(/C=N/NC(=O)c2ccccc2-n2cccc2)ccc1O 30.4%
CN(C)c1ccc(N=C/C=C2\N(C)c3ccccc3C2(C)C)cc1 22.7%
COc1cc(/C=N/NC(=O)c2ccc(-n3cccc3)cc2)ccc1O 12.4%
COc1cc(/C=N/NC(=O)C2(O)c3ccccc3-c3ccccc32)ccc1O 25.6%
COc1ccc(Oc2cn[nH]c2-c2ccc(O)cc2O)cc1 17.2%
Cc1cc(-c2ccccc2)nc(N/N=C/c2ccc(N(C)C)cc2)n1 23.8%
COc1cc(-c2nc3ccc(C)cn3c2Nc2ccc3c(c2)OCCO3)ccc1O 21.3%
CCOC(=O)c1cc(NCc2cccs2)ccc1N1CCOCC1 30.4%
O=C(N/N=C/c1ccc(O)cc1)Nc1cccc2nsnc12 33.1%
CC(=O)Nc1ccc(Oc2nc(-c3ccccn3)nc3ccccc23)cc1 26%
CCCS(=O)(=O)N1CCN(CC2CC3C=CC2C3)CC1 (stereo not given) 10.6%
O=c1c2ccccc2sn1-c1ccc(Cl)cc1Cl 79.5%
O=[N+]([O-])c1cccc(/C=N/n2c(-c3cccnc3)n[nH]c2=S)c1 32.9%
C=CCn1c(N/N=C/c2ccc(O)cc2)nc2ccccc2c1=O 18.4%
COc1cc(CCNC2=CC(=O)c3ncccc3C2=O)ccc1O 23.7%
C/C(=N\Nc1ccc(S(=O)(=O)N2CCCCC2)cn1)c1ccc(O)cc1 27.3%
COc1ccccc1N=NNc1ccccc1OC 28.7%
CC(C)(C)N1C(=O)c2ccc(C(=O)Nc3ccc(O)cc3)cc2C1=O 24.3%
Cn1c(-c2ccc3c(c2)OCO3)cnc1NCc1ccccc1Cl 27.7%
COc1cccc(Nc2nc(-c3ccc(O)cc3)cs2)c1 31.8%
C=CCn1c(=O)/c(=C/c2ccc(O)cc2)s/c1=C(/C#N)c1nnc2n1CCCCC2 18.2%
COc1ccc(CNc2ncc(-c3ccc(F)cc3)n2C)c2ccccc12 17.2%
CCOC(=O)/C(C#N)=C\c1c(OCC)n(CC)c2ccccc12 19.7%
Cc1cccc(C)c1OCCCCN1CCNCC1 32%
CC1(C)OC(=O)C(=NNc2ccc(O)cc2)C(=O)O1 20.7%
CCN(CC)S(=O)(=O)c1cccc(NC(=O)CNC2CCCCCC2)c1 31%
C#CCOCCOCCOCCNc1nc(N2CCN(C(=O)[C@H](CCCCN)n3cc([C@@H](N)CC(C)C)nn3)CC2)nc(N2CCN(C(=O)[C@H](CCCCN)n3cc([C@@H](N)CC(C)C)nn3)CC2)n1 39.7%
COc1cc(/C=C2\SC(=Nc3c(C)n(C)n(-c4ccccc4)c3=O)NC2=O)ccc1O 22.8%
Nc1ccc2nc(-c3ccccc3)[nH]c2c1 26.8%
Oc1ccc(Cl)cc1C=Nc1ccc2c3c(cccc13)CC2 29.6%
Nc1ccc(-c2nc3ccc(N)cc3s2)cc1 22.9%
COc1cc2[nH]c(=S)nc(NCCc3ccc(S(N)(=O)=O)cc3)c2cc1OC 17.7%
Cc1c(O)ccc(/C(Cc2ccc3ccccc3n2)=N\O)c1O 25.3%
Oc1ccc(/C=N/Nc2cc(N3CCOCC3)nc(N3CCOCC3)n2)cc1O 7.37%
Cc1ccccc1-c1ccc(Nc2ccc(N3CCOCC3)cc2)nn1 33.6%
CC1=NN(c2ccccc2)C(=O)/C1=C/C=C/C=C/N(C)C 21.7%
Cc1ccc(C2C=NN(c3ccccc3)C2=O)cc1 (stereo not given) -3.99%
S=c1[nH]c2ccccc2n2c(=S)[nH]nc12 23.8%
O=C1CCCC/C1=C\Nc1ccc(O)cc1 30.3%
O=C(Nc1ccccc1C(=O)N/N=C/c1ccc(O)cc1)c1ccccc1 25.8%
Cc1ccc(Nc2n[nH]c(=S)s2)cc1 23.2%
C#CCOCCOCCOCCNc1nc(N2CCN(C(=O)[C@H](CCCCN)n3cc([C@@H](N)C(C)CC)nn3)CC2)nc(N2CCN(C(=O)[C@H](Cc3cc4ccccc4[nH]3)n3cc([C@@H](N)C(C)CC)nn3)CC2)n1 (stereo not given in full) 54.2%
Fc1ccc(CNc2ccc(N3CCN(Cc4ccccc4)CC3)cc2)cc1 7.97%
Cc1cc(SCC(=O)c2ccc(O)c(O)c2)nc2ccccc12 5.6%
COc1ccc(NC(=O)n2ncc3cc(Cl)ccc32)cc1OC 23.6%
COc1ccc(C(CNC(=O)c2cc3ccccc3cc2O)N2CCOCC2)cc1 (stereo not given) 18%
CC1CCCCN1Cc1c(O)ccc2c(=O)c(-c3nc4ccccc4s3)c(N)oc12 (stereo not given) 30.4%
CCN(CC)CCCC(C)NC(=O)c1c(NC(=O)c2ccccc2)sc2c1CCCC2 (stereo not given) 24.9%

From PubChem BioAssay AID652142 (Molecular Libraries Program, Specialized Chemistry Center, …, 2013)
